ARNT-TACC3 inh = ARNT/TACC3 interaction disruption; Q9Y6A5; AlphaScreen His-ARNT PAS-B/GST-TACC3 binding, luminescence; TACC3 fragment carries E629A point mutation; inhibition, % at 9.99 µM; actives 0.66% (n = 390,000);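 active = mean inhibition of replicates at least 50% and at least half of replicates each reaching 50%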
Neddylation inh = cullin neddylation inhibition; P61081+Q13564; TR-FRET cullin neddylation, biochemical; inhibition, % at 25 µM; actives 0.58% (n = 360,000); AID 651699; in the data active = inhibition above about 36%
Target sequence (P61081 whole entry, looked up): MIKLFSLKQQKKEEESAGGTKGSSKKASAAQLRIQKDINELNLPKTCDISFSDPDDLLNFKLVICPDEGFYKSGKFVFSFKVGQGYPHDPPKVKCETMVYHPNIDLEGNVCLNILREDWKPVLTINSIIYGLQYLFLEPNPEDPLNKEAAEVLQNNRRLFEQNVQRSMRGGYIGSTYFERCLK
Target sequence (Q13564 whole entry, looked up): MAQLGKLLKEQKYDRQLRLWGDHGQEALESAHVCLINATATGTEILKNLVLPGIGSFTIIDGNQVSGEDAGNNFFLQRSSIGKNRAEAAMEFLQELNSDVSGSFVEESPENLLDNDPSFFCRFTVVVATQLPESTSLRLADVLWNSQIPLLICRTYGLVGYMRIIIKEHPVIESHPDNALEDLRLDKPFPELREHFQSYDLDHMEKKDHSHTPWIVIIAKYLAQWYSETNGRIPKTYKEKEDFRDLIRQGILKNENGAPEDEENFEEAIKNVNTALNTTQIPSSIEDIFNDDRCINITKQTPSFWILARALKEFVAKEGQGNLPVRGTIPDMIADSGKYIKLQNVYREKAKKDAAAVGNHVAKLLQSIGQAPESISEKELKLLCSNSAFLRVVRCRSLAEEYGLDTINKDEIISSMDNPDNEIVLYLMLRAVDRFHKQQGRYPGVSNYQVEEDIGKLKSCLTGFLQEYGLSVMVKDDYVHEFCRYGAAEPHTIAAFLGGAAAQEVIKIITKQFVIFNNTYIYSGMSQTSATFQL
DAGLB inh = blocks human DAGLB lipase activity. AID 504411. inhibition, % at 5.17 µM. HEK293T DAGLB membrane lysate, EnzChek fluorogenic substrate. Q8NCG7. actives 0.059% (n = 340,000); in the data active = inhibition above about 34%
NadD block = blocks S. aureus nicotinate mononucleotide adenylyltransferase. purified NadD enzyme, colorimetric absorbance read-out. AID 602399. inhibition, % at 20 µM. actives 0.78% (n = 360,000); in the data active = inhibition above about 26%
HGIII-sPLA2 inh = Inhibits HGIII-sPLA2 liposome hydrolysis, primary screen. inhibition, % at 12.2 µM. actives 0.56% (n = 370,000). QFRET BODIPY PC-A2 liposome hydrolysis, fluorescence. Q9NZ20;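 active = inhibition above mean plus 3 SD of compounds lying within the high and low control bounds, cut at about 19% in these data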
NadD inh conf = confirmation of Staphylococcus aureus NadD inhibitors; shares compounds with NadD block; purified S. aureus NadD, colorimetric enzyme assay; inhibition, % at 20 µM; actives 13% (n = 2,000); AID 624309; in the data active = inhibition mostly above about 42%, no sharp cut-off; inactive = mostly below about 42%
Large screens that a line does not name were inactive (follow-up assays come after a bar, where shown). Shown are actives, neighbours in structure and some others; about 2% of the full set was active somewhere.

CCC(=O)NC(c1cccs1)c1cc(Cl)c2ccccc2c1O (configuration not stated)	none (not shown: Neddylation inh)
CCOc1ccc(C(=O)Nc2cc(-c3nc4ccccc4[nH]3)ccc2Cl)cc1[N+](=O)[O-]	NadD block 34 | NadD inh conf inactive
COc1ccccc1C#Cc1ccc([C@@H]2[C@@H](CO)N3CCCCN(S(C)(=O)=O)C[C@H]23)cc1	none (no result: Neddylation inh, DAGLB inh, NadD block, HGIII-sPLA2 inh)
N#CCC(=O)Nc1ccc(C(=O)OC(C(=O)Nc2ccc([N+](=O)[O-])cc2Br)c2ccccc2)cc1 (configuration not stated)	NadD block 45.5 | NadD inh conf inactive
Brc1ccc(-c2csc(Nc3nc(-c4ccc(Br)cc4)cs3)n2)cc1	NadD block 30.0 | NadD inh conf inactive
COCCNC(=O)C[C@@H]1C[C@@H]2c3cc(NC(=O)COC)ccc3O[C@@H]2[C@@H](CO)O1	none (no result: Neddylation inh, DAGLB inh, NadD block, HGIII-sPLA2 inh)
O=c1c2ccccc2c(/C=N/c2nnc(Cc3ccccc3)s2)c(O)n1-c1ccc(Cl)cn1	NadD block 48 (no result: ARNT-TACC3 inh) | NadD inh conf inactive
O=C(O)CC/C(=C/c1cccc(NC(=O)c2ccccc2Cl)c1)c1nc2ccccc2s1	NadD block 47 | NadD inh conf inactive
CC(C)NC(=O)Nc1ccc2c(c1)C(=O)N([C@H](C)CO)C[C@H](C)[C@H](CN(C)S(C)(=O)=O)OCCCC[C@H](C)O2	none (no result: Neddylation inh, DAGLB inh, NadD block, HGIII-sPLA2 inh)
CCSC1=NCCN1S(=O)(=O)c1ccccc1	none
CCNC(=O)C[C@H]1C=C[C@H](NC(=O)NC2CCCCC2)[C@H](CO)O1	none (no result: Neddylation inh, DAGLB inh, NadD block, HGIII-sPLA2 inh)
C[C@@H]1CCCCO[C@@H](CN(C)C)[C@H](C)CN([C@@H](C)CO)C(=O)c2cc(NS(=O)(=O)c3cccs3)ccc2O1	none (no result: Neddylation inh, DAGLB inh, NadD block, HGIII-sPLA2 inh)
Cc1nn(Cc2ccc(Cl)c(Cl)c2)c(C)c1NC(=O)c1cn(-c2ccccc2)nc1-c1ccccc1	NadD block 33 (no result: ARNT-TACC3 inh) | NadD inh conf inactive
Cc1ccc(-c2ccc(/C=N/NC(=S)Nc3ccccc3)o2)cc1[N+](=O)[O-]	none
Clc1ccc(C2=Nn3c(nnc3-c3cc(-c4ccccc4)n[nH]3)SC2)cc1	NadD block 44.7 | NadD inh conf inactive
O=C1NC(=O)c2c(Br)c(Br)c(Br)c(Br)c21	NadD block 30 | NadD inh conf inactive
O=C(NNC(=S)NC(=O)c1ccccc1)c1ccc([N+](=O)[O-])cc1	none
Cc1onc(-c2ccccc2)c1C(=O)NC(=S)Nc1sc2c(c1C#N)CCC(C)C2 (configuration not stated)	NadD block 36 | NadD inh conf inactive
CCOc1ccc(NC(=O)c2ccc(NC(=O)CSc3nc4ccccc4c(=O)[nH]3)cc2)cc1	NadD block 43 | NadD inh conf inactive
O=C(/C=C/c1cccs1)Nc1ccc(N2CCOCC2)c(S(=O)(=O)Nc2cc(Cl)ccc2Cl)c1	NadD block 34 (no result: ARNT-TACC3 inh) | NadD inh conf inactive
CN1c2ccc(Br)cc2[C@H]2[C@H](CCN2C(=O)C2CCCCC2)[C@H]1CO	none (no result: Neddylation inh, DAGLB inh, NadD block, HGIII-sPLA2 inh)
O=S(=O)(c1cccc(-c2n[nH]c(=S)n2-c2cccc(C(F)(F)F)c2)c1)N1CCOCC1	none
CCc1cccc(CC)c1NC(=O)C1SC(=Nc2ccccc2C)C(c2nc3ccccc3s2)=C1N (configuration not stated)	NadD block 31.6 | NadD inh conf inactive
CCOc1ccc2c(ccc(/C=C/c3cc(C)c4cccnc4c3O)[n+]2C)c1	ARNT-TACC3 inh 65, NadD block 55 (no result: HGIII-sPLA2 inh) | NadD inh conf 89
Cc1ccc(-c2cc(-c3ccco3)c3c(N)c(C(=O)NN)oc3n2)cc1	NadD block 27.8 | NadD inh conf inactive
COC(=O)C[C@@H]1CC[C@@H]2[C@@H](COc3ccc(NC(=O)Nc4cc(C)cc(C)c4)cc3C(=O)N2C)O1	none (no result: Neddylation inh, DAGLB inh, NadD block, HGIII-sPLA2 inh)
CN1c2ccc(-c3ccc(F)cc3)cc2[C@@H]2[C@@H](CCN2C(=O)Nc2ccc(F)cc2)[C@@H]1CO	none (no result: Neddylation inh, DAGLB inh, NadD block, HGIII-sPLA2 inh)
Clc1ccc(C2=Nn3c(nnc3-c3n[nH]c4c3CCC4)SC2)cc1Cl	NadD block 30.4 | NadD inh conf inactive
C[C@@H]1CN([C@H](C)CO)S(=O)(=O)c2ccc(C#C[C@@H](C)O)cc2O[C@@H]1CN(C)C(=O)C1CC1	none (no result: Neddylation inh, DAGLB inh, NadD block, HGIII-sPLA2 inh)
CCOc1ccc(/C=N/Nc2ccc(C(F)(F)F)cc2[N+](=O)[O-])cc1O	none
CN(C)/C=C1\C(=O)N(c2ccc(Cl)c(Cl)c2)CS1(=O)=O	NadD block 33 (no result: ARNT-TACC3 inh) | NadD inh conf inactive
O=C(CSc1n[nH]c(-c2cccs2)n1)N1CCN(S(=O)(=O)c2ccc3ccccc3c2)CC1	NadD block 47 | NadD inh conf inactive
COc1cccc(S(=O)(=O)N[C@H]2C=C[C@@H](CC(=O)NC3Cc4ccccc4C3)O[C@H]2CO)c1	none (no result: Neddylation inh, DAGLB inh, NadD block, HGIII-sPLA2 inh)
NS(=O)(=O)c1cccc(NC(=O)COC(=O)c2cc(-c3ccc(Cl)cc3)nc3ccccc23)c1	NadD block 32 | NadD inh conf inactive
Cc1cc2c(N)cccc2nn1	NadD block 37 | NadD inh conf inactive
CCNC(=O)[C@H]1[C@H](CO)[C@H]2Cn3c(ccc(-c4ccc(F)cc4)c3=O)[C@@H]1N2Cc1ccccc1F	none (no result: Neddylation inh, DAGLB inh, NadD block, HGIII-sPLA2 inh)
O=C(Nc1cccc(S(=O)(=O)NC2=NCCCCC2)c1)c1cc(-c2ccncc2)nc2ccccc12	none
C[C@H](CO)N1C[C@H](C)[C@@H](CN(C)C(=O)c2cccc(F)c2)Oc2cc(-c3cccc(F)c3)ccc2S1(=O)=O	none (no result: Neddylation inh, DAGLB inh, NadD block, HGIII-sPLA2 inh)
C=C(C)[C@@H]1CCC2(C(=O)O)CC[C@]3(C)[C@H](CC[C@@H]4[C@@]5(C)CCC(=O)C(C)(C)[C@@H]5CC[C@]43C)[C@@H]12 (some centres not stated)	NadD block 48 | NadD inh conf inactive
COc1ccc(Cn2c(SCc3ccc(C)cc3)nc3cc(OC)c(OC)cc3c2=N)cc1Cl	NadD block 51 | NadD inh conf inactive
COc1ccc(C(=O)/C=C/c2ccc(OCc3ccccc3)cc2)cc1CSCC(=O)O	NadD block 26 | NadD inh conf inactive
C[C@H](CO)N1C[C@H](C)[C@@H](CN(C)C(=O)Cc2ccccc2)OCCCC[C@H](C)Oc2ccc(NC(=O)C3CCCCC3)cc2C1=O	none (no result: Neddylation inh, DAGLB inh, NadD block, HGIII-sPLA2 inh)
O=C(CNc1ccc2ccccc2c1)N/N=C/c1cc2ccccc2nc1Cl	NadD block 40 | NadD inh conf inactive
N#CCn1cc(/C=N/NC(=O)c2cc3c(ccc4ccccc43)o2)c2ccccc21	NadD block 31.2 (not shown: Neddylation inh) | NadD inh conf inactive
COc1ccc(NC(=S)NNc2ccc([N+](=O)[O-])cc2S(=O)(=O)Nc2ccc(C)cc2C)cc1	none
O=C(NC(Cc1c[nH]c2ccccc12)C(=O)N/N=C/c1cccc2ccccc12)c1cccs1 (configuration not stated)	NadD block 37 | NadD inh conf inactive

Source: PubChem (several laboratories)
